Measured values from PubChem BioAssay AID489008 (National Center for Advancing Translational Sciences (NCATS), 2010).
Inconclusive results are not listed. Calls of active or inactive are those of the source. Calls come from the whole dose curve; as a rule, active = well fitted inhibition curve with a large enough effect; inconclusive = small, poorly fitted or top-dose-only effect; inactive = flat fitted curve, though single readings scatter.

biological target: Ferritin light chain (Equus caballus) (UniProt P02791); experiment: Confirmation Assay for Identification of Novel General Anesthetics; conditions: apoferritin 1-aminoanthracene fluorescence displacement; note: nearly all actives have a fitted effect of over 40% in size
Sequence (P02791 2-175 limits assumed): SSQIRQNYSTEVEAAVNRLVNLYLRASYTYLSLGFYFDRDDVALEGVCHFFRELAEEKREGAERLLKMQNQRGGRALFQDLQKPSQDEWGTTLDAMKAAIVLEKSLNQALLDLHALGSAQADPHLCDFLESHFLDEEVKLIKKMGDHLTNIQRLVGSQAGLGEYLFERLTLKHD
In short: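 Horse apoferritin (10 uM) pre-loaded with 1-AMA (50% saturated, PBS) exposed to compounds 10 min at room temperature; loss of 1-AMA fluorescence (380/535 nm) scaled between free and bound ligand, curves fitted with Hill equation.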
Potency is the fitted concentration of half-maximal effect.

Potency, active:
O=C(Nc1ccc(Br)cc1)N1CCCCCC1 25.1 µM
O=C1c2ccsc2SCCN1Cc1cccc(Cl)c1 15.8 µM
CC1CCCCC1NC(=O)COC(=O)COc1ccccc1Cl (stereo not drawn) 17.8 µM
NCCOc1ccc(C23CC4CC(CC(C4)C2)C3)cc1 11.2 µM
Nc1nnc(SCC(=O)NC23CC4CC(CC(C4)C2)C3)s1 7.94 µM
CCN(CC)CC(=O)Nc1c(C)cc(C(C)(C)C)cc1C 12.6 µM
CCN(CC)C(=S)SCC(=O)c1ccc(F)cc1 15.8 µM
O=C(COc1ccccc1Cl)N1CCCCCCC1 15.8 µM
O=C(COC(=O)C(O)c1ccccc1)NC12CC3CC(CC(C3)C1)C2 (stereo not drawn) 12.6 µM
O=C1CC2(CCCC2)CC(=O)N1c1ccccc1 15.8 µM
O=S(=O)(NCCCc1ccccc1)c1ccc(F)c(F)c1 17.8 µM
c1ccc(CCNc2nc3ccccc3s2)cc1 10 µM
O=c1[nH]cnc2sc3c(c12)CCCCC3 15.8 µM
CCN(CC)C(=S)SCC(=O)c1ccccc1 28.2 µM
Cc1ccccc1Cn1nnc2sc3c(c2c1=O)CCCC3 15.8 µM
CC(C)c1ccccc1OCC(=O)N1CCCCCCC1 11.2 µM
COc1cccc(CNc2ccc(C)c(Cl)c2)c1 11.2 µM
Nn1cnnc1SCC(=O)Nc1ccc(C2CCCCC2)cc1 7.08 µM
Cc1ccc(NS(=O)(=O)N2CCOCC2)cc1Cl 12.6 µM
O=C(Cn1sc2ccccc2c1=O)NC12CC3CC(CC(C3)C1)C2 15.8 µM
Cc1cccc(S(=O)(=O)NCCc2ccccc2)c1 14.1 µM
COc1ccccc1CC(=O)N1CCCc2ccccc21 31.6 µM
Cc1ccc(NC(=O)C2COc3ccccc3O2)cc1C (stereo not drawn) 17.8 µM
CN(C)CC(=O)Nc1ccc(Oc2ccc(Cl)cc2)cc1 28.2 µM
O=C(CCl)Nc1ccc(N2CCCCCC2)cc1 15.8 µM
Cc1ccc(C(=O)N2CCCc3ccccc32)c(F)c1F 22.4 µM
Clc1ccc(NCc2ccsc2)cc1 25.1 µM
CN(C(=O)c1cncc(Br)c1)C1C2CC3CC(C2)CC1C3 (stereo not drawn) 12.6 µM
CC1CCCCC1NC(=O)Cn1nc(-c2ccccc2)ccc1=O (stereo not drawn) 7.08 µM
CCCCCc1ccc(C2=NNC(=O)CC2)cc1 28.2 µM
O=C1C(Cl)=C(N2CCOCC2)C(=O)N1c1ccccc1Cl 15.8 µM
O=C(NC1CCCCC1)C(=S)NCc1ccccc1 15.8 µM
COC1CCCCC1Nc1cc(C)cc(C)c1 (stereo not drawn) 31.6 µM
CCOC(=O)c1c(C(C)(C)C)oc2ccc(O)cc12 39.8 µM
Cc1ccccc1CSCC(=O)N/N=C/c1cccs1 15.8 µM
Fc1ccc(NCc2ccccc2F)cc1Cl 14.1 µM
CC(C)CCSc1nc2ccccc2[nH]1 15.8 µM
CCCCSC(=O)Nc1ccccc1 7.08 µM
